Values joined by “and” are separate entries in the source; they are usually repeats but may differ in a detail not shown here. Identical values can stand only once. Inconclusive results are not listed. A call without a number means that no potency is given here. Values without a mark were called inactive. Active and inactive are the calls of the source. The call rests on the fitted dose curve; in most records, active means well fitted curve in the direction sought with a large enough effect; inconclusive means small, poorly fitted or top-dose-only effect, or another doubt; inactive means no such curve, though single readings can be large; an effect the other way counts as inactive or inconclusive.
Columns and labels:
[1] = target: Cytochrome P450 3A7 (Homo sapiens) (UniProt P24462); assay: Cytochrome P450 family 3 subfamily A member 7 (CYP3A7) small molecule antagonists: luciferase biochemical qHTS assay (AID 1963596); further: nearly all actives have a fitted effect of over 40% in size; further: potency means the concentration at half of the fitted maximal effect
Cytochrome P450 3A7 (Homo sapiens), sequence (P24462 whole entry, looked up): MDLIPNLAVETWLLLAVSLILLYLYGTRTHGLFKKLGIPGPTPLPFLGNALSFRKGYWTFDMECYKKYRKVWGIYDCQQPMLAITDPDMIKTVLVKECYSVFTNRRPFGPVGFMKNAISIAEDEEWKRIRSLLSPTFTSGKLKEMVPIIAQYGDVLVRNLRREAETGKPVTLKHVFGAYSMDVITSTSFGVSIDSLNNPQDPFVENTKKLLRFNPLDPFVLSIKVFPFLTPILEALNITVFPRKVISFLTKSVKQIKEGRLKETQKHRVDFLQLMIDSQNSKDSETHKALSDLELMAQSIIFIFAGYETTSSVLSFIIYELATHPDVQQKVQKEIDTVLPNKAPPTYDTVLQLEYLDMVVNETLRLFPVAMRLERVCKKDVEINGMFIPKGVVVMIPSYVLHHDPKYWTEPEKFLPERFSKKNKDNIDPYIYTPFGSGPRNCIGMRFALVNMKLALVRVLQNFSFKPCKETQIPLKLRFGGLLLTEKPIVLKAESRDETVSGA
Method in brief: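 P450-Glo luminescent assay: CYP3A7 enzyme converts a proluciferin substrate to luciferin, detected by luciferase reagent; light proportional to activity. Compounds in DMSO preincubated 10 min with enzyme-substrate mix at room temperature, then NADPH regeneration added for 1 h.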

[2] = Viability qHTS for spleen associated tyrosine kinase inhibitor (SYKi) naive MV4-11 cells (AID 1963823); further: nearly all actives have a fitted effect of over 40% in size; further: potency means the concentration at half of the fitted maximal effect
Method in brief: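 SYK inhibitor-naive MV4-11 cells, 500 per well, exposed to compounds for 72 hr at 37 C, 5% CO2. Viability read as CellTiter-Glo luminescence after 10 min at room temperature.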

[3] = Viability qHTS for spleen associated tyrosine kinase inhibitor (SYKi) drug resistant MV4-11 cells (AID 1963824); further: nearly all actives have a fitted effect of over 35% in size; further: potency means the concentration at half of the fitted maximal effect
Method in brief: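 CellTiter-Glo luminescence, read 10 min after reagent addition, reports viability after a 72 hr compound exposure. Cells are an MV4-11 line made resistant to SYK inhibition, seeded at 500 per well onto compound-containing plates.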

[4] = Quantitative highthroughput screen to assess conditional lethalithy of NOMO1 cells grown in RPMI1640 with untreated serum (RPMI+s) (AID 1963876); further: nearly all actives have a fitted effect of over 35% in size; further: potency means the concentration at half of the fitted maximal effect
Method in brief: (§1)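 Each medium arm—HPLM with 10% dialyzed FBS, or RPMI1640 with 5 mM glucose and 10% untreated or dialyzed FBS—was screened against an 11-point, 3-fold compound titration for 48 h at 37 °C, with CellTiter-Glo luminescence as endpoint.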

[5] = Quantitative highthroughput screen to assess conditional lethalithy of NOMO1 cells grown in RPMI1640 with dialyzed fetal bovine serum (RPMI+ds) (AID 1963877); further: nearly all actives have a fitted effect of over 30% in size; further: potency means the concentration at half of the fitted maximal effect; on Viability: series mostly up to about 46 µM
Method in brief: as §1

[6] = Quantitative highthroughput screen to assess conditional lethalithy of P12 Ichikawa cells grown in RPMI1640 with dialyzed fetal bovine serum (RPMI+ds) (AID 1963880); conditions: Potency: P12-Ichikawa viability; further: nearly all actives have a fitted effect of over 35% in size; further: potency means the concentration at half of the fitted maximal effect
Method in brief: as §1

[7] = Quantitative highthroughput screen to assess conditional lethalithy of P12 Ichikawa cells grown in RPMI1640 with untreated serum (RPMI+s) (AID 1963881); conditions: Potency: viability; further: nearly all actives have a fitted effect of over 35% in size; further: potency means the concentration at half of the fitted maximal effect; on Viability: series mostly up to about 46 µM
Method in brief: as §1

[8] = Quantitative highthroughput screen to assess conditional lethalithy of SEM cells grown in RPMI1640 with unreated serum (RPMI+s) (AID 1963883); further: nearly all actives have a fitted effect of over 35% in size; further: potency means the concentration at half of the fitted maximal effect
Method in brief: as §1

[9] = Cellular viability qHTS for adrenocortical cancer (ACC) cell line SW-13 (AID 1963989); conditions: SW-13 ACC cells viability, CellTiter-Glo, 48 h; activity (max response): active compounds read low; further: nearly all actives have a fitted effect of over 65% in size; further: potency means the concentration at half of the fitted maximal effect;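 on activity (max response): cells grown in serum-free medium with ITS supplement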
Method in brief: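 Compound titrations (up to 46 uM final, in DMSO) were applied to SW-13 cells for 48 h at 37C/5% CO2. Reading used CellTiter-Glo after 20 min at room temperature; fitted curves yielded IC50 and efficacy.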

[10] = Cellular viability qHTS for adrenocortical cancer (ACC) cell line NCI-H295R (AID 1963990); further: nearly all actives have a fitted effect of over 60% in size; further: potency means the concentration at half of the fitted maximal effect
Method in brief: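 Readout: CellTiter-Glo luminescence, 20 min RT. Exposure: 48 h, 37C/5% CO2. Cells: NCI-H295R, ITS-DMEM serum-free. Range: up to 46 uM. Analysis: 4PL fit, IC50 plus efficacy.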

[11] = Quantitative highthroughput screen to assess conditional lethalithy of NOMO1 cells grown in Human Plasma-Like Medium with dialyzed fetal bovine serum (HPLM+ds) (AID 1963878); further: nearly all actives have a fitted effect of over 35% in size; further: potency means the concentration at half of the fitted maximal effect
Method in brief: as §1

[12] = Quantitative highthroughput screen to assess conditional lethalithy of P12 Ichikawa cells grown in Human Plasma-Like Medium with dialyzed fetal bovine serum (HPLM+ds) (AID 1963879); conditions: Potency: viability
Method in brief: as §1

[13] = Quantitative highthroughput screen to assess conditional lethalithy of SEM cells grown in Human Plasma-Like Medium with dialyzed fetal bovine serum (HPLM+ds) (AID 1963882); further: nearly all actives have a fitted effect of over 35% in size; further: potency means the concentration at half of the fitted maximal effect; on Viability: series mostly up to about 46 µM
Method in brief: as §1

[14] = Quantitative highthroughput screen to assess conditional lethalithy of SEM cells grown in RPMI1640 with dialyzed fetal bovine serum (RPMI+ds) (AID 1963884); further: nearly all actives have a fitted effect of over 35% in size; further: potency means the concentration at half of the fitted maximal effect; on Viability: series mostly up to about 46 µM
Method in brief: as §1

SMILES	Potency [1]	Potency [2]	Potency [3]	Potency [4]	Potency [5]	Potency [6]	Potency [7]	Potency [8]	activity (max response) [9]	Potency [10]	Potency [11]	Potency [12]	Potency [13]	Potency [14]	Potency [9]
O=c1[nH]cnc2[nH]ncc12	inactive	inactive	inactive	inactive	inactive	inactive	inactive	inactive	1.44% and -3.08%	inactive	–	–	–	–	–
Cc1cn([C@H]2C=C[C@@H](CO)O2)c(=O)[nH]c1=O	inactive	inactive	inactive	inactive	inactive	–	inactive	inactive	4.28%	inactive	inactive	inactive	inactive	–	–
COc1cc2ncnc(Nc3cc(Br)c(O)c(Br)c3)c2cc1OC	inactive	11.8 µM (active) and 11.6 µM (active)	13.2 µM (active) and 9.2 µM (active)	inactive	–	inactive	–	inactive	–	inactive	inactive	inactive	inactive	–	–
CCC(C)(Oc1ccc(C2(c3ccc(OC(C)(CC)C(=O)O)cc3)CCCCC2)cc1)C(=O)O (configuration not stated)	inactive	inactive	inactive	inactive	inactive	–	inactive	–	–	inactive	inactive	inactive	inactive	inactive	–
O=C(O)CSCC(=O)NC1CCSC1=O (configuration not stated)	inactive	inactive	inactive	inactive	inactive	inactive	inactive	inactive	1.69% and -8.03%	inactive	inactive	–	inactive	inactive	–
CC[N+](CC)(CC)CCOc1cccc(OCC[N+](CC)(CC)CC)c1OCC[N+](CC)(CC)CC	inactive	inactive	inactive	inactive	inactive	inactive	inactive	inactive	11.3% and -11.4%	inactive	–	inactive	inactive	inactive	–
COc1cc(OC)c(C(=O)CCCN2CCCC2)c(OC)c1	inactive	inactive	inactive	inactive	inactive	inactive	inactive	inactive	9.88% and 2.45%	inactive	–	inactive	inactive	inactive	–
C[N+](C)(C)CC(=O)O	inactive	inactive	inactive	inactive	inactive	inactive	inactive	–	-6.24% and 7.87%	inactive	inactive	–	–	inactive	–
NC1=N[C@H]2[C@H](CS[C@H]2CCCCC(=O)O)N1	inactive	inactive	inactive	inactive	inactive	inactive	inactive	inactive	13%	inactive	–	inactive	inactive	inactive	–
CO[C@@H]1COCC[C@@H]1N[C@@H]1CC[C@@](C(=O)N2CCc3ncc(C(F)(F)F)cc3C2)(C(C)C)C1	inactive	inactive	inactive	inactive	inactive	–	–	–	–	inactive	–	–	–	–	–
NS(=O)(=O)c1cc2c(cc1Cl)NC(C(Cl)Cl)NS2(=O)=O (configuration not stated)	inactive	inactive	inactive	inactive	inactive	inactive	inactive	inactive	15.1% and 11.4%	inactive	–	inactive	inactive	inactive	–
CCC1(C)CC(=O)NC1=O (configuration not stated)	inactive	inactive	inactive	inactive	inactive	–	inactive	inactive	14.5% and 4.04%	inactive	inactive	inactive	inactive	inactive	–
O=C1CSC(=O)N1C(CCc1ccncc1)COc1ccc(-c2cccc([N+](=O)[O-])c2)cc1 (configuration not stated)	1.34 µM (active)	7.42 µM (active)	4.17 µM (active)	inactive	inactive	–	inactive	–	–	–	–	inactive	inactive	–	–
CNNCc1ccc(C(=O)NC(C)C)cc1	inactive	inactive	inactive	inactive	inactive	–	–	–	0.571% and -4.58%	inactive	–	inactive	–	–	–
CC(=O)c1cnc2ccc(-c3cc(Cl)c(O)c(Cl)c3)nc2c1NC1CCC(CN(C)C)CC1 (configuration not stated)	inactive	4.7 nM (active) and 0.8 nM (active)	11.9 nM (active) and 2.9 nM (active)	0.132 µM (active)	0.132 µM (active)	0.132 µM (active)	0.148 µM (active)	0.0741 µM (active)	–	0.212 µM (active)	0.066 µM (active)	–	0.0741 µM (active)	0.0588 µM (active)	0.0751 µM (active)

Reference: PubChem BioAssay (NCATS)
